Among all 52,000 compounds or so, about 4,300 (8.3%) were called active. The sample holds actives, similar compounds and a random draw of the others, so the mix is not that of the screen. Cut-off read from the data, not from the text of the source: active = survival mostly below about 52% (no sharp cut-off); inactive = mostly above about 56%.

In this experiment the test system is DeltatarO mutant. In words: S. aureus survival, RN4220 and DeltatarO strains – OD600, teichoic acid synthesis inhibitors, primary screen (AID 463173). The settings on record: S. aureus RN4220 wild type/DeltatarO growth, OD600, 18 h, stronger effect = lower value, screened at 18.75 µg/mL (by protocol).
For the compound `COc1ccccc1/C=C/C(=O)Nc1nc2n(n1)C(c1ccc(F)cc1)C=C(c1ccccc1)N2` (configuration not stated), the survival was 65% (inactive).

As for `CCOc1ccccc1C(=O)Oc1c(Sc2ccccc2)c(C)nn1C(C)(C)C`, the survival is 91% (inactive).

For the compound `CCOC(=O)C1CCCN(C(=O)c2ccc(OCC)cc2)C1` (configuration not stated), the survival is 77% (inactive).

Turning to `Cc1cccc(CSc2nc3c(c(=O)[nH]2)C(c2cccc(O)c2)CC(=O)N3)c1` (configuration not stated), the survival was 110% (inactive).

For `O=C(CN1C(=O)CCSc2ccc(S(=O)(=O)N3CCCC3)cc21)Nc1cccc(F)c1`, the survival was 72% (inactive).

As for `CN1C(=O)Cc2cc(S(=O)(=O)N3CCN(c4ccccc4F)CC3)ccc21`, the survival is 107% (inactive).

On to `COc1ccc(NC(=O)CCS(=O)(=O)c2cccc3nonc23)cc1Cl`, for which the survival was 68% (inactive).

For `CCN(C(=O)CN(C)S(=O)(=O)c1ccc2c(c1)c(=O)n(C)c(=O)n2C)c1ccc(OC)cc1`, the survival is 90% (inactive).

For the compound `COc1ccccc1OCCCn1c(-c2ccc(Cl)cc2)nc2ccccc2c1=O`, the survival is 29% (active).

Turning to `Cc1ccc(NC(=O)c2oc3ccc4c(c3c2C)C(=O)CC(C)(C)O4)c(C)c1`, the survival was 83% (inactive).

With `CCOc1ccc(CCNC(=O)c2ccc3c(c2)nc2n3CCOC2)cc1OCC`, the survival was 79% (inactive).

For the compound `COc1ccc(-c2nc3ccccc3o2)cc1NC(=O)c1cccc2c(Cl)cccc12`, the survival is 52% (inactive).

Consider `COc1ccc(-c2cc(C(=O)Nc3c(C)nn(Cc4ccccc4C)c3C)no2)cc1`, for which the survival is 51% (inactive).

As for `CC(=O)OC1COC(N2CCc3ccccc32)C(OC(C)=O)C1OC(C)=O` (configuration not stated), the survival was 97% (inactive).

As to `Cn1c(=O)c2c(nc(N3CCOCC3)n2Cc2ccccc2Cl)n(C)c1=O`, the survival is 46% (active).

With `COc1ccc(N2CCN(Cc3nc4c(c(=O)[nH]c(=O)n4C)n3Cc3ccccc3F)CC2)cc1`, the survival is 119% (inactive).

Turning to `COc1ccc(-c2nc3cc(C(C)C)ccc3o2)cc1NC(=O)c1ccc(C)c(Cl)c1`, the survival was 21% (active).

As for `COc1cc(C)c(Cl)cc1S(=O)(=O)NCCc1c(C)[nH]c2ccccc12`, the survival was 37% (active).

As to `CSc1nn(Cc2ccc(F)cc2)c(N)c1S(=O)(=O)c1ccc(Cl)cc1`, the survival was 101% (inactive).

Consider `CCOCCc1nn2c(=O)cc(COC(=O)COc3ccc(C)c(C)c3)nc2s1`, for which the survival was 89% (inactive).

As for `Oc1cccc(Nc2nc(-c3ccccc3)nc3ccccc23)c1`, the survival was 10% (active).

Consider `CCCc1ccc(OCc2ccc(C(=O)Nc3ccccc3C(=O)OC)o2)cc1`, for which the survival is -2% (active).

On to `Clc1ccccc1-c1nnc(SCc2nc(-c3ccccc3)no2)n1-c1ccccc1`, for which the survival was 52% (inactive).

Regarding `O=C(CN1C(=O)CCSc2ccccc21)Nc1ccccc1F`, the survival is 85% (inactive).

For `Cc1ccc(CCNC(c2ccc(F)cc2)c2nnc(-c3ccccc3Cl)o2)cc1` (configuration not stated), the survival was -8% (active).

As for `COc1ccc(-c2c3c(=O)n(C)c(=O)n(C)c3c3c(-c4ccc(C)cc4)nc4ccccc4n23)cc1`, the survival was 82% (inactive).

For the compound `CCOc1ccccc1NC(=O)c1c(C)cc(C)nc1SCC(=O)c1cccc(OC)c1`, the survival was 40% (active).

As to `Cc1ccc(Cn2c(=O)n(Cc3ccccc3Cl)c(=O)c3cccnc32)cc1`, the survival was 69% (inactive).

`Cc1cc(C)c2sc(N(Cc3cccnc3)C(=O)CCS(=O)(=O)c3ccccc3)nc2c1`: the survival was 89% (inactive).

For the compound `CCc1ccccc1NC(=O)CSc1nc2c(c(=O)[nH]1)CN(Cc1ccccc1OC)CC2`, the survival is 75% (inactive).

In the case of `Cc1cccc(-n2cc(-c3ccccc3)c3c(N4CCC(C)CC4)ncnc32)c1`, the survival was 90% (inactive).

For the compound `COCCNC(=O)c1cc2ccccc2o1`, the survival was 104% (inactive).

Take `COC(=O)c1sc2cccc(F)c2c1S(=O)(=O)Nc1ccc(C)cc1Cl`: the survival was 91% (inactive).

For `CCC(Nc1ccc(-c2nc(-c3ccccn3)no2)cc1[N+](=O)[O-])c1ccccc1` (configuration not stated), the survival was 41% (active).

In the case of `COc1ccc(N2CCN(Cc3nc4c(c(=O)[nH]c(=O)n4C)n3Cc3ccc(C)cc3)CC2)cc1`, the survival was 113% (inactive).

In the case of `Cc1sc2ncn(CC(=O)N3CCN(c4ccccc4)CC3)c(=O)c2c1S(=O)(=O)N1CCN(c2ncccn2)CC1`, the survival is 126% (inactive).

As for `CCn1nc(C)c2c(-c3ccccc3)cc(=O)n(C(C)C(=O)NCCc3ccc(OC)c(OC)c3)c21` (configuration not stated), the survival was 92% (inactive).

For `O=C(CCc1ccccc1)NC1CC(=O)N(c2ccccc2)C1` (configuration not stated), the survival was 94% (inactive).

Consider `CCn1ccc2cc(S(=O)(=O)N3CCC(C(=O)NCc4ccc(OC)cc4)CC3)ccc21`, for which the survival is 20% (active).

For the compound `COc1ccc(-c2noc(-c3ccc(NCC4CCCO4)c([N+](=O)[O-])c3)n2)cc1OC` (configuration not stated), the survival was 54% (inactive).

With `Cc1cccc(NC(=O)CSc2nc3ccccc3nc2N2CCCCC2)c1C`, the survival is 75% (inactive).

Consider `CCC(=O)Nc1cccc(NC(=O)c2cccs2)c1`, for which the survival is 72% (inactive).

Take `Cc1ccc(N(C(=O)c2ccco2)C(C(=O)NC2CCCC2)c2ccc(N(C)C)cc2)c(C)c1` (configuration not stated): the survival is 93% (inactive).

In the case of `CCOc1ccc(-c2cc(CCCC(=O)NCCc3ccc(OC)c(OC)c3)no2)cc1`, the survival is 91% (inactive).

As for `CCCCNC(=O)CCC1N=C2c3ccccc3N=C(SCC(=O)NCCc3ccc(OC)c(OC)c3)N2C1=O` (configuration not stated), the survival is 64% (inactive).

Take `CCc1ccccc1NC(=O)c1cc(S(=O)(=O)N2CCc3ccccc32)ccc1F`: the survival is 95% (inactive).

`O=C(Cc1ccc(Cl)cc1)NCCN1CCOCC1`: the survival was 91% (inactive).

Consider `Cc1ccc(NC(=O)C(Cc2ccccc2)NS(=O)(=O)c2cccs2)cc1Cl` (configuration not stated), for which the survival was 90% (inactive).

In the case of `COc1cc2c(cc1OC)C(c1cccc(Cl)c1)CC(=O)N2` (configuration not stated), the survival is 63% (inactive).

For the compound `COc1cccc(OCc2nc3ccccc3n2Cc2ccccc2C)c1`, the survival is 75% (inactive).

Regarding `CSc1nc2c(c(=O)[nH]1)C(c1cccc(F)c1F)CC(=O)N2` (configuration not stated), the survival is 111% (inactive).

`O=C(NCn1nc(-c2ccccc2)nc1-c1ccccc1)c1cccnc1`: the survival was 67% (inactive).

Regarding `Cn1cnc(S(=O)(=O)N2CCC(C(=O)NCc3ccc(Cl)cc3)CC2)c1`, the survival is 101% (inactive).

Turning to `Cc1ccccc1NC(=O)Cn1c(=O)n(CCC(=O)NCc2ccc3c(c2)OCO3)c(=O)c2sccc21`, the survival was 150% (inactive).

For `CCCCCn1c(CCNC(=O)c2cccc(C)c2)nc2ccccc21`, the survival was 32% (active).

Turning to `O=C(Nc1ccc(F)cc1)c1csc2c1CCCCC2`, the survival was 63% (inactive).

Turning to `O=C(NCc1ccccc1Cl)C1CCN(C(=O)N2CCOc3ccccc32)CC1`, the survival is 83% (inactive).

Source of the values: PubChem BioAssay AID463173 (ICCB-Longwood Screening Facility, Harvard Medical School, 2010).
